Shown are actives, neighbours in structure and some others; about 32% of the full set was active somewhere.
CYP2C19 act = human CYP2C19 activators, primary screen, biochemical, luminescence; 96,000 tested, under 10 active; activation factor at 5 µM; Cytochrome P450 2C19 (Homo sapiens), P33261; recombinant CYP2C19, luciferin-H EGE luminescence; hits give high values; 0 = fully inhibited enzyme, 1 = untreated enzyme;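 active means activation factor of at least 2 at 5 µM in the primary screen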;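 further: 0 = wells with 2.5 mM tranylcypromine and 1 = vehicle-only wells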
CYP2C19 inhib = blockers of cytochrome P450 2C19 activity – biochemical, luminescence, ADME assay, primary screen; P33261; CYP2C19 Supersomes, luciferin-H EGE luminescence, 30 min; inhibition, % at 5 µM; hit rate 21% among 96,000; AID 778, 2007;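 active means CYP2C19 inhibition above a set limit at 5 µM in the primary screen, cut at about 50% in these data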;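 further: plate controls were negative control wells for no effect and 2.5 mM tranylcypromine positive control for full effect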
CYP2C9 inh = blockers of cytochrome P450 2C9 activity – biochemical, luminescence, ADME assay, primary screen. AID 777, 2007. hit rate 20% among 96,000. CYP2C9 Supersomes, luciferin-H conversion. inhibition, % at 5 µM;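 active means blocking of liver enzyme CYP2C9 beyond about 50% at 5 µM, limit read from the data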
Target sequence (P11712 whole entry, looked up): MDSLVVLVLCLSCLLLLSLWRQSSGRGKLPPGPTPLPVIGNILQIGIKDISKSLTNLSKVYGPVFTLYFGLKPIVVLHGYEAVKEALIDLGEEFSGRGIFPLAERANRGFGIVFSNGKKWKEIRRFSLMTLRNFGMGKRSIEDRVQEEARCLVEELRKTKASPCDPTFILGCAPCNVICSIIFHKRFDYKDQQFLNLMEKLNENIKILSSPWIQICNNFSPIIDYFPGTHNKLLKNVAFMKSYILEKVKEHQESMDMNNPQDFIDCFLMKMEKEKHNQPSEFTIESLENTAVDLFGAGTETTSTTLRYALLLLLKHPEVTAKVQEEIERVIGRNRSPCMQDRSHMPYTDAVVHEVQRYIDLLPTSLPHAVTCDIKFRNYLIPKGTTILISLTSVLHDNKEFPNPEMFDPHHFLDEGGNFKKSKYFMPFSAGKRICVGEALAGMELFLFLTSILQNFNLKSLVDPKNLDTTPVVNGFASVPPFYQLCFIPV
PostGolgi yeast = phenotypic screen on post-Golgi transport, primary screen | post-Golgi transport phenotypic cell assay | inhibition, % at 10 µM | AID 739, 2007 | hit rate 0.9% among 98,000;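 further: yeast cells grown in 1536-well plates; yeast grown about 18 h at 30C before absorbance read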
CYP2C9 act = human CYP2C9 activators, primary screen, biochemical, luminescence; recombinant CYP2C9, luciferin-H conversion; hits give high values; factor 1 = untreated enzyme, 0 = blocked; activation factor at 5 µM; Cytochrome P450 2C9 (Homo sapiens), P11712; hit rate 1.4% among 96,000;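 active means activation factor of 2 or more for CYP2C9 at a 5 µM dose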;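 further: 0 = sulfaphenazole-blocked wells and 1 = vehicle-only wells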
PostGolgi ctrl = growth inhibition of yeast control strain, primary screen, counter-screen for post-Golgi transport modulator project | efflux-deficient yeast background strain, growth absorbance A615, 16 h | inhibition, % at 10 µM | hit rate 5% among 98,000
Numbers without * were called inactive; nt = no result shown; ! = not confirmed by another sample. Unless noted, no stated cut-off is given here; in the data, active means inhibition above about 30%; inactive means the rest.

SMILES	CYP2C19 act	CYP2C19 inhib	CYP2C9 inh	PostGolgi yeast	CYP2C9 act	PostGolgi ctrl
CN(C)S(=O)(=O)c1ccc(Oc2ccccc2)cc1	0.5	48	58*	6	0.4	6
Cc1coc(NC(=O)CSc2nc(-c3ccncc3)cc(C(F)(F)F)c2C#N)n1	0.8	20	35	3	0.6	7
Cc1nnc(NC(=O)C2CCCN(S(=O)(=O)c3ccccc3C(F)(F)F)C2)s1 (stereo not given)	0.5	51*	62*	1	0.4	42*
Cc1ccc(Cn2ccc(NC(=O)c3cc4nc5c(c(C(F)(F)F)n4n3)CCc3ccccc3-5)n2)cc1	0.7	27	71*	11	0.3	9
O=C(Nc1ccccc1Cl)N1CCN(c2ncccn2)CC1	0.1	85*	7	-4	0.9	-5
CCOc1ccccc1NC(=O)CN(c1ccc(C)cc1)S(=O)(=O)c1c(C)n[nH]c1C	0.3	73*	95*	-6	0.1	14
Cn1c(Cn2c(=O)sc3ccccc32)nnc1SCC(=O)NCCc1ccccc1	nt	nt	nt	2	nt	6
CCN1CCN(S(=O)(=O)Cc2ccccc2)CC1	0.5	52*	-49	3	1.5	3
CCCCC(=O)NC1(C(F)(F)F)C(=O)Nc2c1c(=O)n(C)c(=O)n2C (stereo not given)	0.9	11	0	4	1	8
O=C1OC(c2ccc3c(c2)OCO3)N(C(=O)c2ccc(Cl)c(Cl)c2)c2ccccc21 (stereo not given)	0.2	84*	86*	-3	0.1	30*
CCn1c(-c2csc(-c3ccccc3)n2)n[nH]c1=S	1	-1	6	3	0.9	5
CCN1C(c2ccccc2)C(C)C(=O)C(C)C1c1ccccc1 (stereo not given)	0.3	65*	88*	8	0.1	27
O=C(CCn1nnc2ccccc21)Nc1nnc(Cc2ccc(F)cc2)s1	0.9	11	10	0	0.9	-1
CCOC(=O)Cn1nc(/C=C/c2ccc(C(C)C)cc2)ccc1=O	0.9	12	19	-6	0.8	14
CCOC(=O)c1ccc(NC(=O)COc2ccc(-n3cnnn3)cc2)cc1	1.1	-8	-9	12	1.1	-3
CCOC(=O)C1CCN(C(=O)/C=C/c2ccccc2OC)CC1	0.5	51*	-163	7	2.6*	7
Cn1c(C(=O)Nc2ccc3c(c2)OCO3)cc2c(=O)n(C)c3ccccc3c21	1	4	37	7	0.6	12
COc1ccccc1OCc1nnc(SCC(=O)Nc2ccc(C)cc2)n1C	0.5	48	-104	10	2*	-2
Cc1ccc2cc(CN(C)C(=O)C3CCCO3)c(=O)[nH]c2c1 (stereo not given)	1	1	-4	-9	1	-1
O=C(O)CSc1nnc(-c2ccncc2)n1C1CCCCC1	1	-3	-18	-14	1.2	1
CC1=C(C(=O)OCc2ccccc2)C(c2ccoc2)C(C#N)=C(N)O1 (stereo not given)	0.2	77*	48	-10	0.5	8
O=C(O)c1ccc(NS(=O)(=O)c2ccc3c(c2)OCCO3)cc1	1.2	-17	-19	-6	1.2	-6
O=C(CSc1ccccc1C(=O)O)Nc1cccc(C(=O)O)c1	1	-3	-15	0	1.1	7
Cc1noc(C)c1S(=O)(=O)N(CC(=O)N1CCCCCC1)c1ccc(C(C)C)cc1	0.3	72*	77*	-1	0.2	32*
Cc1cc(C)n(-c2c(F)c(F)c(CN3CCOCC3)c(F)c2F)n1	1	3	18	0	0.8	6
SMILES	CYP2C19 act	CYP2C19 inhib	CYP2C9 inh	PostGolgi yeast	CYP2C9 act	PostGolgi ctrl
CCOC(=O)c1nnn(-c2nonc2N)c1CSc1ccc(C)cc1	0.2	79*	51*	7	0.5	33*
COc1cccc(CN(Cc2cccnc2)S(=O)(=O)c2ccc(-n3cnnn3)c(C)c2)c1OC	0.2	78*	44	11	0.6	5
COc1ccccc1N1CSC2=C(C#N)C(c3ccc(SC)cc3)CC(=O)N2C1 (stereo not given)	0.7	34	88*	-23	0.1	-2
Cc1cnn(Cc2ccccc2)c1N	0.7	30	4	1	1	-1
Cc1ccsc1/C=N/n1cnc2sc(C)c(C)c2c1=O	0.9	12	35	4	0.6	-1
O=C1c2ccccc2S(=O)(=O)N1CCOc1ccc(F)cc1	0	99*	63*	0	0.4	-2
CCOC(=O)N1CCN(S(=O)(=O)c2c(C)nn(C)c2C)CC1	0.7	28	8	4	0.9	7
CS(=O)(=O)N1CCN(c2ccccc2NC(=O)c2ccc(Cl)cc2)CC1	1	4	14	-1	0.9	12
O=C(CN1C(=O)C2CC=C(Cl)CC2C1=O)N1CCOCC1 (stereo not given)	nt	nt	nt	7	nt	17
Cc1cc(C(F)F)n2ncc(C(=O)NCc3ccccc3)c2n1	0.4	60*	-10	-5	1.1	6
O=C(COc1ccccc1)Nc1cc(C(F)(F)F)ccc1N1CCCC1	0.7	33	18	-3	0.8	13
COc1ccc(OC)c(NC(=O)CCC(=O)Nc2nnc(C(F)(F)F)s2)c1	0.9	7	74*	-5	0.3	2
CCC(CC)C(=O)OCC(=O)NC12CC3CC(CC(C3)C1)C2	0.1	94*	34	11	0.7	4
COc1ccc(OC)c(NC(=O)c2ccc(NS(C)(=O)=O)cc2)c1	0.8	18	-42	-3	1.4	-5
Cc1cc(C(C)(C)C)ccc1OCCN1CCCC1	0.9	6	3	67*	1	29
O=C(c1ccccc1)c1nnc(-c2ccncc2)o1	0.3	71*	19	3	0.8	17
O=C(Cc1ccccc1)Nc1cc(C(=O)c2ccccc2)ccc1N1CCOCC1	0.3	69*	90*	2	0.1	11
Cc1ccccc1CS(=O)(=O)c1snnc1C	0.5	55*	-1	8	1	-5
COc1ccccc1CNC(=O)c1ccc(CNc2c(N3CCCC3)c(=O)c2=O)cc1	1	-1	-5	2	1	5
Cc1cc(C)nc(NC(=O)CSc2nc3ccccc3o2)n1	0.4	63*	19	-1	0.8	3
COC(=O)c1ccc(NC(=O)CSc2nnc(-c3ccncc3)n2N)cc1	1	4	9	23	0.9	1

Compound activity: PubChem, several laboratories
